Binding signal data for eight sequences are collected here from PMC7862700, “An all-to-all approach to the identification of sequence-specific readers for epigenetic DNA modifications on cytosine”.

Experiment in all cases: DAPPL (digital affinity profiling via proximity ligation, sequencing); 10 mM Tris-HCl pH 7.5, 50 mM NaCl, 1 mM DTT, 4% glycerol, room temperature, 30 min; GST-TFs on glutathione beads, 16-mer random dsDNA library, 0.1% formaldehyde crosslink after washing; high values mean tight binding
The target in one assay is T1, FEV (Homo sapiens, UniProt Q99581 1-238).
T1 sequence: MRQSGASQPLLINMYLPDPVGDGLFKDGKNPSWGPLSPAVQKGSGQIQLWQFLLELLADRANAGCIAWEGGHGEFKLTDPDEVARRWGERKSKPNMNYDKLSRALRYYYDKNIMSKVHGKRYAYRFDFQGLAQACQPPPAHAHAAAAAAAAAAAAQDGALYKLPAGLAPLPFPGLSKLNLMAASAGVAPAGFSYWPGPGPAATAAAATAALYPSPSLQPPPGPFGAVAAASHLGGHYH
The following applies: protein: recombinant; tags: N-terminal GST; dsDNA, one strand shown. The method in brief: (§1)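 Human transcription factors fused to GST were expressed in yeast, captured on glutathione beads, given DNA barcodes and pooled with a GST-only negative control. Pools were incubated with 200 nmole of a 16-mer random double-stranded DNA library in Tris/NaCl/DTT/glycerol buffer at room temperature for 30 min. They were then washed, crosslinked with 0.1% formaldehyde, proximity-ligated (BsaI/T4 ligase, 1 h, 37 °C), PCR-amplified and sequenced on an Illumina NextSeq500. Binding signal is each 6-mer's read frequency for a factor divided by its frequency for the GST control.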

For a further assay, the target named is ETV5 (Homo sapiens, UniProt P41161 1-510). Conditions: protein: recombinant; tags: N-terminal GST; dsDNA, one strand shown. Put shortly:
as §1

The next assay has as its target HSF1 (Homo sapiens, UniProt Q00613 1-529). Conditions: protein: recombinant; tags: N-terminal GST; chain copies: 3; dsDNA, one strand shown. Put shortly:
as §1

The target in the next assay is T2, SPIC (Homo sapiens, UniProt Q8N5J4 1-248).
T2 sequence: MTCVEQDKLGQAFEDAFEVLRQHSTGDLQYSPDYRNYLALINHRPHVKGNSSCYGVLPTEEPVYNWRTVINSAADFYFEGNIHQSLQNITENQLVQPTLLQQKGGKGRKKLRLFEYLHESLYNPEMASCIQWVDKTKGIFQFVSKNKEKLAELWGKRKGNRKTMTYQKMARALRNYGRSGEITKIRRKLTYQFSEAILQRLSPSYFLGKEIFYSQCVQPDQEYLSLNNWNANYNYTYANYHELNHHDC
The following applies: protein: recombinant; tags: N-terminal GST; dsDNA, one strand shown. The method in brief:
as §1

A further assay addresses ELF4 (Homo sapiens, UniProt Q99607 1-663). The following applies: protein: recombinant; tags: N-terminal GST; dsDNA, one strand shown. Put shortly:
as §1

The next assay concerns the target T3, ELK4 (Homo sapiens, UniProt P28324-2 1-405).
T3 sequence: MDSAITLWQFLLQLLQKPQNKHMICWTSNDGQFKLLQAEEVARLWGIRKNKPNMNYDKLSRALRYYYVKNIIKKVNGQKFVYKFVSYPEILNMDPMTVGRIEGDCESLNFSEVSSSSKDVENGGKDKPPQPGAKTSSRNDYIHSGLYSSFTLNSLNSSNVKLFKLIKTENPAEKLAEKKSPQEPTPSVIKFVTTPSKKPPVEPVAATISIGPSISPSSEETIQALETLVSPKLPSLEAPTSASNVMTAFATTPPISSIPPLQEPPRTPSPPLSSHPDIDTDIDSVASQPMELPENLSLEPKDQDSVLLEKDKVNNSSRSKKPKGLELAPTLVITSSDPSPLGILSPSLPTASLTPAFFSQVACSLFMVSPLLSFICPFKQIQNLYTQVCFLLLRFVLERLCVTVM
Conditions: protein: recombinant; tags: N-terminal GST; dsDNA, one strand shown. Put shortly:
as §1

A further assay concerns the target T4, ETV2 (Homo sapiens, UniProt O00321 1-342).
T4 sequence: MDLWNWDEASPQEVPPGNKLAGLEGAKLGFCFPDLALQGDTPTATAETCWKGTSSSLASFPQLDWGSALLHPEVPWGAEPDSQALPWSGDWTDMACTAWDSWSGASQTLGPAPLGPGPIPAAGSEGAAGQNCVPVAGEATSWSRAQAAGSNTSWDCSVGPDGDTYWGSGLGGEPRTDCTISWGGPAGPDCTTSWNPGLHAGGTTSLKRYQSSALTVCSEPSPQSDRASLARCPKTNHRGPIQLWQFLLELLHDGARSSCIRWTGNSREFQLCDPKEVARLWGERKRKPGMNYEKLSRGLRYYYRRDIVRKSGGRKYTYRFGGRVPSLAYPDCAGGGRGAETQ
The following applies: protein: recombinant; tags: N-terminal GST; dsDNA, one strand shown. The method in brief:
as §1

Another assay addresses T5, ELF3 (Homo sapiens, UniProt P78545 1-371).
T5 sequence: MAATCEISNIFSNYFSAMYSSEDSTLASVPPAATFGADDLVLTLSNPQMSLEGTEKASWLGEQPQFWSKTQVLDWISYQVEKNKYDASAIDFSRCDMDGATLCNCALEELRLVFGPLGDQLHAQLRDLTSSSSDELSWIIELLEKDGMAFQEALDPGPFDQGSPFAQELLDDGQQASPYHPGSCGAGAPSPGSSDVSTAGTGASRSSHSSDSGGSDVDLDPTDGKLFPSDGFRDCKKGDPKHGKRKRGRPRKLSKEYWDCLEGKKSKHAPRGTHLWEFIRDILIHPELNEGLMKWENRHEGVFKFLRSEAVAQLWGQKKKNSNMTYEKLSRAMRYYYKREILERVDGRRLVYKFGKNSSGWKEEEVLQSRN
The following applies: protein: recombinant; tags: N-terminal GST; dsDNA, one strand shown. The method in brief:
as §1

For another assay, the target named is CRX (Homo sapiens, UniProt O43186 1-299). The following applies: protein: recombinant; tags: N-terminal GST; dsDNA, one strand shown. Put shortly: as §1
CRX, sequence (O43186 whole entry): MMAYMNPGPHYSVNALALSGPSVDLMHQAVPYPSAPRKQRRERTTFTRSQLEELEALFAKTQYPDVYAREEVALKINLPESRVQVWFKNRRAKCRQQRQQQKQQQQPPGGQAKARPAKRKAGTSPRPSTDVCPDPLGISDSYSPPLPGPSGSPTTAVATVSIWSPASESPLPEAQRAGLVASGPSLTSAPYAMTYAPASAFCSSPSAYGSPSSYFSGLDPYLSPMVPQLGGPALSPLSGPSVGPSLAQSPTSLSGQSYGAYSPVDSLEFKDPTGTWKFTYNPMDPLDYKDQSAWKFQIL
Another assay concerns the target ETV1 (Homo sapiens, UniProt P50549 1-477). The following applies: protein: recombinant; tags: N-terminal GST; dsDNA, one strand shown. Put shortly:
as §1

ETV5, sequence (P41161 whole entry): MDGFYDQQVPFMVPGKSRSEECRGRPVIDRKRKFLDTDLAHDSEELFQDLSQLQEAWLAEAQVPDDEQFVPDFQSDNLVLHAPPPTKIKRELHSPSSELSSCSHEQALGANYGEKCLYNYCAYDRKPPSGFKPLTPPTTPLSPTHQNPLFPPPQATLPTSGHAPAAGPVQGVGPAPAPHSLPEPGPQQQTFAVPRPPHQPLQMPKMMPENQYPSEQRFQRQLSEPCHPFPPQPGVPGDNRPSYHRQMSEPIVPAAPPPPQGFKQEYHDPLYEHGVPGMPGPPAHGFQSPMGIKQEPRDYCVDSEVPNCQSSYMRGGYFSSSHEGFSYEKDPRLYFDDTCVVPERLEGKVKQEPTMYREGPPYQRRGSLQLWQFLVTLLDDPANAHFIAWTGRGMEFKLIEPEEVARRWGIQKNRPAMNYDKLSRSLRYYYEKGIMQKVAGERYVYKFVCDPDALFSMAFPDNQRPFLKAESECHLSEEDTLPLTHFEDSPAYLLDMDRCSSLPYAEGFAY
ELF4, sequence (Q99607 whole entry): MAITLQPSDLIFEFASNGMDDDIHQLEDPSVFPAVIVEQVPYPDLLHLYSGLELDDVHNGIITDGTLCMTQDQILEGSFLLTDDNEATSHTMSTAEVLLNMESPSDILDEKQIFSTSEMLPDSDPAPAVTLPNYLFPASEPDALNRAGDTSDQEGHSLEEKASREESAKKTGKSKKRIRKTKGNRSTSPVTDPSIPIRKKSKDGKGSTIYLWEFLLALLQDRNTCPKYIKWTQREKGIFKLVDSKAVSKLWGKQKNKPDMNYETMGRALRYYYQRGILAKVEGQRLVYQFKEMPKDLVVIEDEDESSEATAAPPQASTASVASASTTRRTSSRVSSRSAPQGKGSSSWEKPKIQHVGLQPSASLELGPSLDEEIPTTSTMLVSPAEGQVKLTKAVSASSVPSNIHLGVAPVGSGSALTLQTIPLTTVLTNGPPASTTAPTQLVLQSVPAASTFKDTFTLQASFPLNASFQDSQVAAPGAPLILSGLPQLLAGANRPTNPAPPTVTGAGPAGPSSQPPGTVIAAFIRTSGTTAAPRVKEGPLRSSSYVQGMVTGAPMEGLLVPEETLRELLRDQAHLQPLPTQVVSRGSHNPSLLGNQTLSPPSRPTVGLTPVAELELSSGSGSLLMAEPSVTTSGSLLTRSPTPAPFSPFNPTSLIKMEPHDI
HSF1, sequence (Q00613 whole entry): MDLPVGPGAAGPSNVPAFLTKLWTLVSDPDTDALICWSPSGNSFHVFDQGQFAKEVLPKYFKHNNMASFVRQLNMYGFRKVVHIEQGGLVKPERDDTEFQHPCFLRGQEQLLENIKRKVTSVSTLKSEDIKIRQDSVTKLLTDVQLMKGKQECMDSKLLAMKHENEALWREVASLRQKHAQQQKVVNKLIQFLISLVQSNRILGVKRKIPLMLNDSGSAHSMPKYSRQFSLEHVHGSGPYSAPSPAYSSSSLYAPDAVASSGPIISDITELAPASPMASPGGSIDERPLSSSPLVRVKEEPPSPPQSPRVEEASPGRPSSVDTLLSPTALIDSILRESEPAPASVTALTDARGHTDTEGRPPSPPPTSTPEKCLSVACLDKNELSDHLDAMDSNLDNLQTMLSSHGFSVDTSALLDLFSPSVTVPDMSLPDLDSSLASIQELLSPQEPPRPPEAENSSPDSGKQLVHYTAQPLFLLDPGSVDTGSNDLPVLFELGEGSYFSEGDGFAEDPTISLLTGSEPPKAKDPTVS
ETV1, sequence (P50549 whole entry): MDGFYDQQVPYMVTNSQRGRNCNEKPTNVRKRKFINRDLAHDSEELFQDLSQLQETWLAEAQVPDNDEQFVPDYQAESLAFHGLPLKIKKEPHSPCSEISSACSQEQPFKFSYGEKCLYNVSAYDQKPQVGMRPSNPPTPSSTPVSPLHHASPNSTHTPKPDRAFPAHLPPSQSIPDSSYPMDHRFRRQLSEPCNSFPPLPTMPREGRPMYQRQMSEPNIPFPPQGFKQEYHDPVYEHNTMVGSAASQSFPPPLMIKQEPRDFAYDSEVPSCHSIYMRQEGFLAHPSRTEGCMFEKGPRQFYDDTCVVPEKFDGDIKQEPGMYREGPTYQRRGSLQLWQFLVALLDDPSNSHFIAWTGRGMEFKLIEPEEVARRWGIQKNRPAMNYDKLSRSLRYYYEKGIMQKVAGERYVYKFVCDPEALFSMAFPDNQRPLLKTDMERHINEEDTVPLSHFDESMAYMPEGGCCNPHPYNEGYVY

Turning to TAATAG, the binding signal is 1.18 fold enrichment (6-mer frequency, TF over GST control) with FEV; 1.21 fold enrichment (6-mer frequency, TF over GST control) with ETV5; 1.54 fold enrichment (6-mer frequency, TF over GST control) with HSF1; 1.39 fold enrichment (6-mer frequency, TF over GST control) with SPIC; 1.15 fold enrichment (6-mer frequency, TF over GST control) with ELF4; 1.19 fold enrichment (6-mer frequency, TF over GST control) with ELK4. The binding signal is 1.02 fold enrichment (6-mer frequency, TF over GST control) with ETV2; 1.06 fold enrichment (6-mer frequency, TF over GST control) in the assay with ELF3; 1.94 fold enrichment (6-mer frequency, TF over GST control) in the assay with CRX; 1.22 fold enrichment (6-mer frequency, TF over GST control) with ETV1.
For the sequence TAAACG, the binding signal with FEV is 1.12 fold enrichment (6-mer frequency, TF over GST control); in the assay with ETV5, 1.07 fold enrichment (6-mer frequency, TF over GST control); with HSF1, 1.19 fold enrichment (6-mer frequency, TF over GST control); with SPIC, 1.05 fold enrichment (6-mer frequency, TF over GST control); with ELF4 it was 1.13 fold enrichment (6-mer frequency, TF over GST control); with ELK4 it was 1.2 fold enrichment (6-mer frequency, TF over GST control). Besides, the binding signal in the assay with ETV2 is 1.09 fold enrichment (6-mer frequency, TF over GST control); in the assay with ELF3, 1.07 fold enrichment (6-mer frequency, TF over GST control); in the assay with CRX, 1.44 fold enrichment (6-mer frequency, TF over GST control); in the assay with ETV1 it was 1.13 fold enrichment (6-mer frequency, TF over GST control).
As to TCATTT, the binding signal is 1.38 fold enrichment (6-mer frequency, TF over GST control) in the assay with FEV; 1.4 fold enrichment (6-mer frequency, TF over GST control) with ETV5; 1.14 fold enrichment (6-mer frequency, TF over GST control) in the assay with HSF1; 1.41 fold enrichment (6-mer frequency, TF over GST control) with SPIC; 1.34 fold enrichment (6-mer frequency, TF over GST control) with ELF4; 1.37 fold enrichment (6-mer frequency, TF over GST control) in the assay with ELK4. For the same sequence, the binding signal in the assay with ETV2 is 1.5 fold enrichment (6-mer frequency, TF over GST control); with ELF3 it was 1.24 fold enrichment (6-mer frequency, TF over GST control); with CRX, 1.16 fold enrichment (6-mer frequency, TF over GST control); in the assay with ETV1, 1.41 fold enrichment (6-mer frequency, TF over GST control).
Consider TACTTT, for which the binding signal with FEV was 1.33 fold enrichment (6-mer frequency, TF over GST control); with ETV5, 1.38 fold enrichment (6-mer frequency, TF over GST control); in the assay with HSF1 it was 1.44 fold enrichment (6-mer frequency, TF over GST control); in the assay with SPIC, 1.26 fold enrichment (6-mer frequency, TF over GST control); with ELF4, 1.43 fold enrichment (6-mer frequency, TF over GST control); with ELK4, 1.4 fold enrichment (6-mer frequency, TF over GST control). Also, the binding signal with ETV2 is 1.33 fold enrichment (6-mer frequency, TF over GST control); in the assay with ELF3 it was 1.73 fold enrichment (6-mer frequency, TF over GST control); with CRX, 1.71 fold enrichment (6-mer frequency, TF over GST control); with ETV1, 1.39 fold enrichment (6-mer frequency, TF over GST control).
As for GATCTC, the binding signal in the assay with FEV was 1.2 fold enrichment (6-mer frequency, TF over GST control); in the assay with ETV5, 1.27 fold enrichment (6-mer frequency, TF over GST control); with HSF1, 1.42 fold enrichment (6-mer frequency, TF over GST control); in the assay with SPIC, 1.26 fold enrichment (6-mer frequency, TF over GST control); with ELF4 it was 1.3 fold enrichment (6-mer frequency, TF over GST control); in the assay with ELK4 it was 1.22 fold enrichment (6-mer frequency, TF over GST control). Besides, the binding signal with ETV2 is 1.3 fold enrichment (6-mer frequency, TF over GST control); with ELF3, 1.23 fold enrichment (6-mer frequency, TF over GST control); in the assay with CRX, 1.46 fold enrichment (6-mer frequency, TF over GST control); with ETV1, 1.35 fold enrichment (6-mer frequency, TF over GST control).
TCTACC: the binding signal was 1.52 fold enrichment (6-mer frequency, TF over GST control) in the assay with FEV; 1.52 fold enrichment (6-mer frequency, TF over GST control) with ETV5; 1.67 fold enrichment (6-mer frequency, TF over GST control) in the assay with HSF1; 1.53 fold enrichment (6-mer frequency, TF over GST control) with SPIC; 1.56 fold enrichment (6-mer frequency, TF over GST control) with ELF4; 1.48 fold enrichment (6-mer frequency, TF over GST control) with ELK4. For the same sequence, the binding signal was 1.39 fold enrichment (6-mer frequency, TF over GST control) with ETV2; 1.53 fold enrichment (6-mer frequency, TF over GST control) with ELF3; 1.44 fold enrichment (6-mer frequency, TF over GST control) with CRX; 1.57 fold enrichment (6-mer frequency, TF over GST control) in the assay with ETV1.
In the case of TTATTT, the binding signal with FEV was 1.41 fold enrichment (6-mer frequency, TF over GST control); with ETV5, 1.47 fold enrichment (6-mer frequency, TF over GST control); with HSF1 it was 1.64 fold enrichment (6-mer frequency, TF over GST control); with SPIC it was 1.48 fold enrichment (6-mer frequency, TF over GST control); with ELF4, 1.32 fold enrichment (6-mer frequency, TF over GST control); with ELK4, 1.43 fold enrichment (6-mer frequency, TF over GST control). Moreover, the binding signal is 1.26 fold enrichment (6-mer frequency, TF over GST control) with ETV2; 1.55 fold enrichment (6-mer frequency, TF over GST control) in the assay with ELF3; 2.43 fold enrichment (6-mer frequency, TF over GST control) in the assay with CRX; 1.52 fold enrichment (6-mer frequency, TF over GST control) in the assay with ETV1.
In the case of TAGTTC, the binding signal with FEV was 1.28 fold enrichment (6-mer frequency, TF over GST control); with ETV5, 1.41 fold enrichment (6-mer frequency, TF over GST control); in the assay with HSF1, 1.45 fold enrichment (6-mer frequency, TF over GST control); with SPIC, 1.47 fold enrichment (6-mer frequency, TF over GST control); with ELF4, 1.43 fold enrichment (6-mer frequency, TF over GST control); in the assay with ELK4, 1.49 fold enrichment (6-mer frequency, TF over GST control). In addition, the binding signal with ETV2 was 1.4 fold enrichment (6-mer frequency, TF over GST control); with ELF3 it was 1.49 fold enrichment (6-mer frequency, TF over GST control); in the assay with CRX, 1.23 fold enrichment (6-mer frequency, TF over GST control); with ETV1 it was 1.4 fold enrichment (6-mer frequency, TF over GST control).
